Source: PubChem BioAssay (NCI)
This is part of a sample that, as a whole, favours compounds with a hit. Of some 83,000 tested, about 20% had one in any assay.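 Activity criterion: percent growth below 10, measured after cells in 96-well plates were exposed to a single compound concentration for 48 hours.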 Values without a mark were called inactive. Calls of active or inactive are those of the source.

Assays:
Assay in all cases: NCI-60 one-dose screen, 48 h (100 = growth as untreated, 0 = no growth, -100 = all killed)
Settings in all cases: 10 µM
NCI-H23 lung = system: NCI-H23 lung
NCI-H226 lung = system: NCI-H226 lung
NCI-H322M lung = system: NCI-H322M lung
HOP-62 NSCLC = system: HOP-62 NSCLC
NCI-H460 lung = system: NCI-H460 lung
NCI-H522 lung = system: NCI-H522 lung
A549/ATCC NSCLC = system: A549/ATCC NSCLC
786-0 renal = system: 786-0 renal
COLO 205 colon = system: COLO 205 colon
DU-145 prostate = system: DU-145 prostate
K-562 leukemia = system: K-562 leukemia
MALME-3M melanoma = system: MALME-3M melanoma
MDA-MB-231 breast = system: MDA-MB-231 breast
RXF 393 renal = system: RXF 393 renal
SF-268 CNS = system: SF-268 CNS
SF-295 CNS = system: SF-295 CNS
SF-539 CNS = system: SF-539 CNS
UACC-257 melanoma = system: UACC-257 melanoma
M14 melanoma = system: M14 melanoma
HCT-15 colon = system: HCT-15 colon

| Compound | growth (NCI-H23 lung) [%] | growth (NCI-H226 lung) [%] | growth (NCI-H322M lung) [%] | growth (HOP-62 NSCLC) | growth (NCI-H460 lung) | growth (NCI-H522 lung) | growth (A549/ATCC NSCLC) [%] | growth (786-0 renal) | growth (COLO 205 colon) | growth (DU-145 prostate) | growth (K-562 leukemia) | growth (MALME-3M melanoma) | growth (MDA-MB-231 breast) | growth (RXF 393 renal) | growth (SF-268 CNS) [%] | growth (SF-295 CNS) | growth (SF-539 CNS) | growth (UACC-257 melanoma) | growth (M14 melanoma) | growth (HCT-15 colon) |
| --- | --- | --- | --- | --- | --- | --- | --- | --- | --- | --- | --- | --- | --- | --- | --- | --- | --- | --- | --- | --- |
| Cc1c(Cl)cccc1NC(=O)c1sc2nc3c(cc2c1N)C(=O)CCC3 | 16.4 | 55.8 | 27.8 | 34% | 4.71% (active) | -28.4% (active) | 16.7 | 37.7% | -30% (active) | -17.7% (active) | 7.09% (active) | 40.1% | 12.6% | -16.4% (active) | 37.4 | -8.15% (active) | -40.7% (active) | 48.1% | 3.72% (active) | 21% |
| CCCCOC(=O)Oc1ccc(C(=O)Oc2ccc(OCC)cc2)cc1 | 99.9 | 92.7 | 98.6 | 113% | 106% | 82.7% | 85.6 | 96.7% | 118% | 97.7% | 109% | 109% | 97.9% | 102% | 95.5 | 109% | 86.2% | 99.5% | 96.7% | 102% |
| COc1cc(NC(=O)CCSc2nc3ccc(C)cc3c(=O)n2Cc2ccccc2)cc(OC)c1OC | 108 | 27.4 | 71.9 | 9.27% (active) | 48.3% | 65.2% | 42.6 | 72.6% | 112% | 83.6% | 78% | 33.8% | 52.5% | 36.4% | 40.4 | 59.4% | 33.5% | 57.1% | 87.4% | 76.5% |
| O=C1Nc2ccccc2C1=NC1CCCCC1 | 95.2 | 92 | 90.3 | 88.3% | 105% | 70.4% | 103 | 93.6% | 96.5% | 110% | 100% | 90.9% | 103% | 107% | 96 | 98.3% | 99.7% | 100% | 106% | 105% |
| COc1cc(NC(=O)c2sc3nc4c(cc3c2N)C(O)CCC4)cc(OC)c1 (stereo not given) | 99.3 | 97.1 | 88.7 | 65.8% | 104% | 69% | 86.1 | 97.3% | 105% | 108% | 27.9% | 77.6% | 88.9% | 90.4% | 103 | 87.5% | 87.7% | 89.2% | 75.4% | 60.1% |
| COc1cc(NC(=O)CCSc2nc3ccc(Cl)cc3c(=O)n2Cc2ccccc2)cc(OC)c1OC | 93.5 | 31.1 | 83.1 | 57.2% | 81.8% | -9.19% (active) | 59.3 | 93.2% | 107% | 108% | 67.1% | 84.3% | 51.2% | 57.2% | 95.1 | 66.2% | 26.8% | 61% | 75.2% | 72.5% |
| CCCCCCCCCCCCCCCCCCOCC(COCCOCC[N+]1(CCCCCC(=O)[O-])CCCC1)Oc1ncccn1 (stereo not given) | 46.5 | 56 | 101 | 21.3% | 23.7% | 12.9% | 51.2 | 52.8% | -17.2% (active) | 77.6% | 19.8% | 82.9% | 51.9% | 28.3% | 32.6 | 26.9% | 36.8% | 45.5% | 30% | 56.3% |
| C(CCCC1=NCCO1)CCCC1=NCCO1 | 97.2 | 95.8 | 118 | 107% | 104% | 103% | 101 | 99.1% | 99.5% | 108% | 110% | 106% | 104% | 95.6% | 104 | 101% | 101% | 104% | 109% | 99.3% |
| O=C1/C(=C\c2ccccc2)CN(C(=O)c2ccccc2F)C/C1=C\c1ccccc1 | 33.8 | 27.9 | 74.6 | 17.9% | 51.6% | -3.31% (active) | 53.3 | -40.8% (active) | 14.6% | 7.15% (active) | 0.045% (active) | -34.5% (active) | 12.7% | -78.2% (active) | 16.9 | 6.51% (active) | 40.5% | -10.1% (active) | -59.5% (active) | -28.5% (active) |
| CC/C(C)=C(\C)C(=O)O | 101 | 96.5 | 89.5 | 95% | 105% | 89.3% | 101 | 98.5% | 104% | 104% | 100% | 99.7% | 111% | 110% | 105 | 94.7% | 104% | 91.7% | 104% | 107% |
| COc1ccc(OC)c2c1C(=O)CC2C (stereo not given) | 102 | 101 | 96.5 | 101% | 104% | 110% | 103 | 108% | 106% | 107% | 116% | 87% | 100% | 98.3% | 94.2 | 98% | 101% | 107% | 112% | 110% |
| FC(F)(F)c1ccc(-c2cnc(-n3cc(COCCN4CCCCC4)nn3)nc2NC2CCCCCC2)cc1 | 67.7 | 78.7 | 54.4 | 52.4% | -68.3% (active) | -12.8% (active) | 10.6 | 51.1% | -93.4% (active) | 57.7% | -48.4% (active) | -86.3% (active) | 11.1% | -3.46% (active) | 33.2 | -56.8% (active) | -66.8% (active) | -89.7% (active) | -87.6% (active) | 3.73% (active) |
| c1ccc(CSc2nnc3c4c5c(sc4nc(-c4cccnc4)n23)CCCCCC5)cc1 | 54.7 | 67.1 | 99.7 | 91.3% | 19.3% | 6.26% (active) | 36.8 | 73.6% | 20.5% | 56.4% | 21.7% | 16.2% | 71.4% | 83.3% | 57 | 45.1% | 79.7% | 35% | 45% | 94.2% |
| COc1ccc(-c2nc(-c3nc4cc(Cl)c(Cl)cc4[nH]3)c3ccccn23)cc1 | 67.5 | 44.5 | 48.4 | -11.7% (active) | 41.5% | 55.9% | 16.8 | 0.945% (active) | 88.4% | 47.5% | 59.8% | 18% | -18.3% (active) | -39.4% (active) | 21 | 13.9% | 8.32% (active) | 63.6% | 70.1% | 76.7% |
| COc1ccc(NC2=NC(C)(CO)CS2)cc1 (stereo not given) | 97.1 | 103 | 102 | 94.6% | 100% | -14.7% (active) | 42.8 | 105% | 117% | 120% | 98.7% | 112% | 97.5% | 130% | 103 | 109% | 89.7% | -25.7% (active) | 101% | 90.3% |
| CCC(=O)N1C/C(=C/c2ccc(OC)cc2)C(=O)/C(=C/c2ccc(OC)cc2)C1 | 63.9 | 29.5 | 111 | 20.5% | 61.4% | 20.6% | 32 | 4.83% (active) | 27.2% | 18.7% | 1.72% (active) | -9.29% (active) | 19.4% | -66.7% (active) | 24 | -5.17% (active) | 54.7% | 43.4% | -16.5% (active) | 4.21% (active) |
